We go through five molecules from PubChem BioAssay (NCATS).

Records with an inconclusive call do not appear. Where a call stands in place of a potency, no number is given. Active and inactive are the calls of the source. The call rests on the fitted dose curve; in most records, active means well fitted curve in the direction sought with a large enough effect; inconclusive means small, poorly fitted or top-dose-only effect, or another doubt; inactive means no such curve, though single readings can be large; an effect the other way counts as inactive or inconclusive.
Potency means the concentration at half of the fitted maximal effect.

One test in a line: qHTS of pediatric cancer cell lines to identify multiple opportunities for drug repurposing: Confirmatory screen for control Hh wild type fibroblast cells (AID 1347121). Further: nearly all actives have a fitted effect of over 70% in size. Particulars: viability qHTS; series mostly up to 45.9 µM. The gist of the method:
(§1)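 Viability after 48 h compound treatment at 37C, 500-1,000 cells/well, read as ATP luminescence with CellTiter-Glo. Primary screens used 11-point (MIPE, 0.78 nM-46 µM) or 8-point (NPC, 0.59 nM-46 µM) final concentrations; follow-up screens used 11-point dilutions.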
In general terms: qHTS replaces the single test concentration by a dilution series.
As to `COc1ccc(C(=O)N2CCCC2=O)cc1`, the Potency entry was “inactive”.

In the case of `C[C@@H]1C[C@@H]([C@H](O)CC2CC(=O)NC(=O)C2)C(=O)[C@@H](C)C1`, the Potency entry was “inactive”.

Turning to `CC[n+]1c(-c2ccccc2)c2cc(N)ccc2c2ccc(N)cc21`, the Potency is 9.27 µM (active).

As for `COc1ccc2c(C(=O)c3ccc(Cl)cc3)c(C)n(CC(=O)O)c2c1`, the Potency result was “inactive”.

The nature of the next test: qHTS of pediatric cancer cell lines to identify multiple opportunities for drug repurposing: Confirmatory screen for U-2 OS cells (AID 1347122). Further: nearly all actives have a fitted effect of over 65% in size. Particulars: U-2 OS osteosarcoma cell viability; series mostly up to 45.9 µM. The gist of the method:
as §1
On to `COc1ccc(C(=O)N2CCCC2=O)cc1`, for which the Potency entry was “inactive”.

`C[C@@H]1C[C@@H]([C@H](O)CC2CC(=O)NC(=O)C2)C(=O)[C@@H](C)C1`: the Potency is 3.29 µM (active).

With `CCCCCCCCCCCC[N+](C)(C)CCOc1ccccc1`, the Potency is 13.1 µM (active).

Regarding `COc1ccc2c(C(=O)c3ccc(Cl)cc3)c(C)n(CC(=O)O)c2c1`, the Potency entry was “inactive”.

The nature of another test: qHTS of pediatric cancer cell lines to identify multiple opportunities for drug repurposing: Confirmatory screen for RD cells (AID 1347124).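 Further: cells exposed to compound for 48 h before viability readout; nearly all actives have a fitted effect of over 65% in size.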 Conditions: RD rhabdomyosarcoma cell viability; series mostly up to 45.9 µM. The gist of the method:
as §1
With `C[C@@H]1C[C@@H]([C@H](O)CC2CC(=O)NC(=O)C2)C(=O)[C@@H](C)C1`, the Potency is 2.61 µM (active).

As to `CCCCCCCCCCCC[N+](C)(C)CCOc1ccccc1`, the Potency was 18.5 µM (active).

In the case of `CC[n+]1c(-c2ccccc2)c2cc(N)ccc2c2ccc(N)cc21`, the Potency was 14.7 µM (active).

Regarding `COc1ccc2c(C(=O)c3ccc(Cl)cc3)c(C)n(CC(=O)O)c2c1`, the Potency entry was “inactive”.
